# From PubChem BioAssay (NCI)
# About 83,000 compounds went through this panel and 20% of them were active in at least one assay; those are over-represented in the sample as a whole.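 Treatment: one concentration, 48 hours, 96-well format. Scoring: percent growth, with anything below 10 considered active.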 A number with no mark means an inactive call. The source made the active and inactive calls.
# Tests used:
# Test in all cases: NCI-60 one-dose screen, 48 h (100 = growth as untreated, 0 = no growth, -100 = all killed)
# NCI-H23 lung = settings: 10 µM unless noted
# NCI-H226 lung = settings: 10 µM unless noted
# NCI-H322M lung = settings: 10 µM unless noted
# NCI-H460 lung = settings: 10 µM unless noted
# A549/ATCC NSCLC = settings: 10 µM unless noted
# 786-0 renal = settings: 10 µM unless noted
# COLO 205 colon = settings: 10 µM unless noted
# DU-145 prostate = settings: 10 µM unless noted
# K-562 leukemia = settings: 10 µM unless noted
# MALME-3M melanoma = settings: 10 µM unless noted
# MDA-MB-231 breast = settings: 10 µM unless noted
# RXF 393 renal = settings: 10 µM unless noted
# SF-268 CNS = settings: 10 µM unless noted
# SF-295 CNS = settings: 10 µM unless noted
# SF-539 CNS = settings: 10 µM unless noted
# UACC-257 melanoma = settings: 10 µM unless noted
# M14 melanoma = settings: 10 µM unless noted
# HOP-92 NSCLC = settings: 10 µM
# NCI-H522 lung = settings: 10 µM
# HOP-62 NSCLC = settings: 10 µM unless noted
SMILES,growth (NCI-H23 lung),growth (NCI-H226 lung),growth (NCI-H322M lung),growth (NCI-H460 lung),growth (A549/ATCC NSCLC),growth (786-0 renal),growth (COLO 205 colon),growth (DU-145 prostate),growth (K-562 leukemia),growth (MALME-3M melanoma),growth (MDA-MB-231 breast),growth (RXF 393 renal),growth (SF-268 CNS),growth (SF-295 CNS),growth (SF-539 CNS),growth (UACC-257 melanoma),growth (M14 melanoma),growth (HOP-92 NSCLC),growth (NCI-H522 lung),growth (HOP-62 NSCLC)
COc1cc(-c2nn(-c3ccc(NC(=O)c4cc(Cl)cc(Cl)c4)cc3)cc2-c2ccncc2)ccc1Cl,88%,107%,104%,54.8%,73%,16.7%,101%,96.9%,23.4%,104%,80.9%,-17.1% (active),76.9%,-1.01% (active),60.2%,102%,62.9%,–,–,–
CC(C)(C)c1ccc(OCCOC(=O)CBr)cc1,98.7%,102%,120%,102%,105%,103%,89.1%,109%,82.8%,107%,88%,78.5%,96.3%,116%,100%,106%,95.8%,–,–,–
CCN(CC)C(=O)C1(C)CCCC2(C)c3cc(OC(C)=O)ccc3CCC12 (stereo unspecified),84.3%,75.8%,83.5%,90%,–,92%,92%,99.9%,58.6%,86.4%,103%,92%,86.5%,85.1%,89.2%,–,112%,–,–,–
CC(=O)/C(=C\c1c(-c2ccccc2)[nH]c2ccccc12)S(=O)(=O)c1ccccc1,-19.8% (active),23.2%,43.1%,2.86% (active),19.6%,9.85% (active),12%,-18.7% (active),-53.4% (active),62.6%,4.14% (active),-28.2% (active),7.87% (active),-41.4% (active),-38.1% (active),-6.16% (active),5% (active),–,–,–
CCCCCCN(CCCCCC)CCC(=O)Nc1ccc(S(=O)(=O)c2ccc(NC(=O)CCN(CCCCCC)CCCCCC)cc2)cc1,84.3%,78.6%,75.3%,–,94.1%,90.5%,74.1%,95.4%,7.37% (active),96%,61%,83.3%,80.1%,100%,94.7%,99.8%,88.9%,69.4%,–,–
COc1cc2cc3cc4cc(OC)c(OC)cc4c(C)[n+]3cc2cc1OC (tested in a mixture with another compound),89%,80%,89.8%,89.1%,–,66.5%,111%,79.3%,58.1%,86.2%,94.5%,–,39.4%,70.7%,85%,51.1%,78.4%,143%,56.4%,–
CC(C)OC(=O)c1ccc2n1CCCc1cnc(Nc3ccccc3)nc1-2,67%,–,116%,86.6%,74.4%,83.3%,86%,87.2%,43.6%,55.4%,78%,91.2%,94.4%,76.1%,86.1%,82.8%,89.6%,75.6%,63.3%,–
O=C(/C=C1\C(=O)N(Cc2ccccc2)c2ccccc21)c1ccc(OCCN2CCCCC2)cc1,58.9%,–,92.6%,87.7%,83%,-74.3% (active),-34% (active),47.5%,2.2% (active),–,45.9%,0.729% (active),73.9%,85.6%,51.9%,76.8%,–,10.7%,-44.5% (active),–
CCCC(=O)Nc1ccccc1C(=O)O,86.6%,–,107%,–,94.3%,112%,97%,97.6%,104%,106%,123%,93.7%,92.4%,93.9%,102%,85.2%,98.6%,95.7%,90.7%,–
CC(=O)NNC(=O)c1sc(NC(C)=O)nc1C,98.2%,–,121%,108%,104%,122%,108%,113%,61.4%,168%,100%,112%,93.2%,106%,97.8%,105%,–,57.4%,139%,–
COc1cc(-c2nn(-c3ccc(NC(=O)Nc4cc(C(F)(F)F)cc(C(F)(F)F)c4)cc3)cc2-c2ccncc2)ccc1Cl,8.45% (active),–,6.93% (active),-20.6% (active),12.1%,-41.4% (active),-89.8% (active),16.8%,17.2%,-1.21% (active),-18.7% (active),-2.81% (active),14.1%,-34.8% (active),15.8%,-1.38% (active),4.73% (active),–,–,12.2%
COc1cc2c(/C=C3\C(=O)Nc4ccc(Br)cc43)c(Cl)n(C)c2cc1C,20.6%,–,17.2%,8.86% (active),24%,-17.3% (active),6.03% (active),17.5%,6.73% (active),21.9%,7.42% (active),-23.9% (active),29.6%,9.82% (active),7.51% (active),28.8%,–,-4.95% (active),-3.92% (active),–
O=C(/C=C\c1ccccc1Cl)c1ccccc1,91.9%,–,104%,95.4%,–,93.9%,120%,101%,102%,98.9%,91.7%,89.7%,93.4%,75.2%,103%,119%,101%,112%,100%,–
Clc1ccc(N/N=C/c2ccccn2)nc1,6.51% (active),–,23.6%,3.11% (active),11.2%,7.14% (active),13.6%,19.2%,10.8%,1.36% (active),34.5%,16.2%,6.56% (active),1.61% (active),1.62% (active),1.06% (active),-25.7% (active),39.7%,37.5%,–
COc1ccc(Nc2c3ccccc3nc3ccccc23)cc1,36.1%,–,43.3%,9.36% (active),–,43.6%,20.1%,21.5%,12.4%,42.3%,55.3%,28.1%,35.9%,15.9%,23.3%,–,48%,–,–,33.7%
COc1cc(/C=C/C(=O)c2ccc(F)cc2)ccc1OCCCCOc1cc2c(cc1OC)C(=O)N1CCCC1C=N2 (stereo unspecified),-33.9% (active),–,88.1%,-49.5% (active),45.9%,–,-45.2% (active),-72.1% (active),-23.9% (active),-6.3% (active),-15% (active),-71.6% (active),-12.4% (active),-29.1% (active),-61.9% (active),2.17% (active),–,-43.9% (active),-61.1% (active),–
[2H]c1nc(=Nc2cc(NC(=O)C=C)c(N(C)CCN(C)C)cc2OC)[nH]c(-c2cn(C([2H])([2H])[2H])c3ccccc23)c1[2H],60.3%,–,2.1% (active),57.3%,40.6%,48.7%,29.4%,45%,-18.3% (active),8.26% (active),54%,44.1%,51.2%,85.4%,40.5%,-2.01% (active),-52.7% (active),22.9%,13.3%,–
